Where “and” joins values, the source holds several entries; their conditions need not be identical. Equal values may be shown once. Results filed as inconclusive are left out. Entries that show only a call come without a potency. Values without a mark were called inactive. Calls of active or inactive are those of the source. Calls follow the shape of the dose curve; as a rule, active = well fitted inhibition curve with a large enough effect in the repeat runs; inconclusive = weak or mixed curves, or effect the other way; inactive = no such curve, though single readings can be large or run the other way.
molecular target: Nuclear receptor subfamily 1 group I member 3 (Homo sapiens) (UniProt Q14994); assay: qHTS assay to identify small molecule antagonists of the constitutive androstane receptor (CAR) signaling pathway (AID 1224838); details: HepG2-CYP2B6-hCAR luciferase, CITCO-stimulated, 24 h; series mostly up to 92.4 µM; activity, negative = inhibition: at the top concentration;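 also: HepG2 cells stably expressing hCAR with CYP2B6 luciferase reporter stimulated by CITCO; nearly all actives have a fitted effect of over 40% in size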
From the text: U.S. Tox21 Program National Center for Advancing Translational Sciences [NCATS] NIH Chemical Genomics Center [NCGC] U.S. Environmental Protection Agency [EPA] National Institutes of Environmental Health Sciences [NIEHS] National Toxicology Program [NTP] U.S. Food and Drug Administration [FDA] Tox21 Assay Overview: The constitutive androstane receptor (CAR) is a nuclear receptor which regulates multiple drug metabolizing enzymes (DMEs) and transporters. Activating CAR will generally increase the transcription and subsequent translation of CYP2B6 and CYP3A4. These two DMEs represent about 50% of the drug metabolizing potential in the body. When CAR is deactivated, the metabolizing potential in the body will decrease, subsequently increasing the toxicity in the body or lowering the therapeutic potential of a pro-drug. Recently, there have also been studies performed indicating CARs role in energy metabolism and cancer therapy. Therefore, inhibiting CARs activity could have a potential effect on diabetes and cancer. Identifying environmental toxins and compounds which modulate CAR, through the use of the Tox21 10K compound collection, will be an important step in determining the toxicity and potential therapeutic effects these factors will have on the human body.
Tox21 Assay Protocol Summary: A double-stable (hCAR and CYP2B6-2.2kb) transfected cell line, derived from human hepatoma (HepG2) cells, was utilized for the duration of the quantitative high-throughput screens. The HepG2-CYP2B6-hCAR cells suspended in DMEM culture medium supplemented with 10% FBS, 5 ug/mL blasticidin, 0.5 mg/mL geneticin, 100 U/mL penicillin and 100 ug/mL streptomycin were dispensed at 2500 cells/4 uL/well in 1536-well white solid bottom plates using a Multidrop Combi. After the assay plates were incubated at 37 C/5% CO2 for 4 hrs, 23 nL of compounds at 15 concentrations (from 5-48 columns) or positive control (from 1 to 4 columns) were transferred to the assay plates using a Pintool station. One uL of CITCO, was added using a Flying Reagent Dispenser to generate a final concentration of 50 nM CITCO inside each well. After a 24 hr incubation period at 37 C/5% CO2, four uL of ONE-Glo reagent was added into the assay plates using a Flying Reagent Dispenser. After a 30 min incubation period at room temperature, the luminescence intensity in the assay plates was measured using a ViewLux plate reader.
Potency is read from the fitted curve at half-maximal effect.

Nuclear receptor subfamily 1 group I member 3 (Homo sapiens), sequence (Q14994 whole entry, looked up): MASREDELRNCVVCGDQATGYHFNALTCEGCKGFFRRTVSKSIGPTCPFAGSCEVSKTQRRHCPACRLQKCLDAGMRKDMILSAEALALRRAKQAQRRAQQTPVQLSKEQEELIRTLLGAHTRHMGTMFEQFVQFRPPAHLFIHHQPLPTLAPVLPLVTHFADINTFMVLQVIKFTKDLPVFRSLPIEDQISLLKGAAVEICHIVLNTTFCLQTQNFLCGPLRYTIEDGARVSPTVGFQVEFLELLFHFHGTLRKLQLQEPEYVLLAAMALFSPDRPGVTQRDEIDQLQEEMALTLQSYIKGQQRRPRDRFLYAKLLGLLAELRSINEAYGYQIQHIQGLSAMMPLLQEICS

| Compound | Potency | activity, negative = inhibition [%] |
| --- | --- | --- |
| O=C1O[C@H](CO)[C@@H](O)[C@H](O)[C@H]1O | inactive |  |
| OC1CCCC1 | inactive |  |
| O=Nc1ccc(O)cc1 | inactive |  |
| O=S(=O)(O)CCS | inactive |  |
| Cc1cc(=O)[nH]c(C(C)C)n1 | inactive |  |
| ClC1=C(Cl)C(Cl)(Cl)C(Cl)=C1Cl | inactive |  |
| NCc1cccc(CN)c1 | inactive |  |
| Cc1ccc(C(=O)O)o1 | inactive |  |
| S=c1nc[nH]c2nc[nH]c12 | 1.5 µM (active) and 3.35 µM (active) |  |
| Cc1cc(Cc2ccc(N)c(C)c2)ccc1N | inactive |  |
| CN(CCOc1ccc(CC2SC(=O)NC2=O)cc1)c1ccccn1 (stereo not given) | inactive |  |
| CCc1ccc(O)cc1 | inactive |  |
| O=C(c1cc(O)c(O)c(O)c1)c1ccc(O)c(O)c1O | inactive |  |
| O=C(Cl)c1c(Cl)c(Cl)c(C(=O)Cl)c(Cl)c1Cl | inactive |  |
| Cc1cc(O)c2c(c1)C(=O)c1cc(O)cc(O)c1C2=O | inactive |  |
| NC(=O)NNc1ccccc1 | inactive |  |
| CC(=O)CCc1ccccc1 | inactive |  |
| CCCCCC/C=C/CCCCCCCC(=O)O | inactive |  |
| C[C@@H]1O[C@@H](OC[C@H]2O[C@@H](Oc3c(-c4ccc(O)c(O)c4)oc4cc(O)cc(O)c4c3=O)[C@H](O)[C@@H](O)[C@@H]2O)[C@H](O)[C@H](O)[C@H]1O | inactive |  |
| C=C(C)C(=O)OCC(CC)(COC(=O)C(=C)C)COC(=O)C(=C)C | inactive |  |

| Compound | Potency | activity, negative = inhibition [%] |
| --- | --- | --- |
| NCCNCCNCCNCCN | inactive |  |
| CC[Si](OC(C)=O)(OC(C)=O)OC(C)=O | inactive |  |
| CC(C)NCC(O)COc1cccc2ccccc12 (stereo not given) |  | -18.5 |
| O=C1CCCCC1 | inactive |  |
| CCCCC(CC)COC(C)=O (stereo not given) | inactive |  |
| CCC(C)C=O (stereo not given) | inactive |  |
| CC1=C(CC(=O)O)c2cc(F)ccc2/C1=C\c1ccc(S(C)=O)cc1 (stereo not given) | inactive |  |
| C=C(C)C(=O)OCCCCCCCCCCCC | inactive |  |
| CS(=O)(=O)Nc1ccc([N+](=O)[O-])cc1Oc1ccccc1 | inactive |  |
| O=S(=O)(Oc1ccc(Cl)cc1Cl)c1ccccc1 | inactive |  |
| NS(=O)(=O)c1cc2c(cc1Cl)NC=NS2(=O)=O | inactive |  |
| C/C=C(C)/C=C/C=C(C)C | inactive |  |
| CC(C)(N=C=O)c1cccc(C(C)(C)N=C=O)c1 | inactive |  |
| O=C1N=C(O)CN1/N=C/c1ccc(-c2ccc([N+](=O)[O-])cc2)o1 | inactive |  |
| CCCCNC(N)=O | inactive |  |
| CCCCC(CC)COC(=O)/C=C\C(=O)OCC(CC)CCCC (stereo not given) | inactive |  |
| CN(C)c1cccc(O)c1 | inactive |  |
| CCCCCCC(C)(C)S | inactive |  |
| C=CC(=O)OCCCCCCCC(C)C | inactive |  |
| O=C(c1ccc(O)cc1)c1ccc(O)cc1O | inactive |  |

Source: PubChem BioAssay (Tox21)
